# Screens deposited in PubChem BioAssay by National Center for Advancing Translational Sciences (NCATS).
# Shown is part of a subset that was picked to be rich in hits.
# Pf Dd2 growth: blocks in vitro growth of P. falciparum Dd2; hit rate 4.3% among 120,000; Potency, µM (series often up to 28.9 µM), without a hit: top-dose activity, negative = inhibition, actives largely listed as inhibitors; P. falciparum Dd2 growth, SYBR Green, 72 h; active means well fitted inhibition curve with a large enough effect;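 further: plate controls were DMSO vehicle for no effect and reference drug for full effect; nearly all actives have a fitted effect of over 65% in size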
#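 Infected erythrocytes (Dd2, 0.3% parasitemia, 2.5% hematocrit final) are added to compound in RPMI-1640/Albumax II medium, grown 72 h at 37C in low oxygen, then lysed with saponin/Triton-X containing SYBR Green and read by fluorescence.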
# The depositor's hits bear a star; i = inactive; [ ] = dose if it differs, or a comment. Potency means the concentration at half of the fitted maximal effect.
SMILES,Pf Dd2 growth
CCOc1cc(=O)n2c(c1C(=O)NCc1cc(OC)ccc1OC)CCCC2,42.4%
O=C(Nc1ccccc1)[C@@H]1C[C@@H](c2ccc(F)cc2)N([S+](=O)([O-])c2cccnc2)C1,9.6%[44.1 µM]
COc1cc(NC(=O)Cn2c(-c3ccccc3)nc(C)c(CCO)c2=O)cc(OC)c1OC,-16.1%
COc1ccc(C(=O)/C=C/c2cn(CC(O)CN(CC(C)C)CC(C)C)c3ccccc23)cc1 (configuration not stated),3.16µM*
Cn1ncc(N2CCC(CNC(=O)c3cn(CCN)nn3)C2)cc1=O (configuration not stated),8.8%
O=C(O)CCC(=O)N1C[C@@H]2C[C@H]1C(=O)N(Cc1ccc(OC(F)(F)F)cc1)c1ccccc1O2,-17.0%
COc1ccc(CCC(=O)NC2CCN(C(=O)c3cc4c(=O)[nH]c(C)cn4n3)CC2)cc1,i
CCOC(=O)c1nc(Nc2ccc(C(=O)OC(C)C)cc2)c2ccccc2n1,3.16µM*
COc1ccc(CNC(=O)C2(C)CCCCC(=O)N2)cc1OC (configuration not stated),i
Cc1ccccc1-n1nc(C)c2c1NC(=O)CSC2c1ccc(Cl)cc1 (configuration not stated),1.5%
CCCN(c1ccccc1CC)S(=O)(=O)c1ccc2c(c1)CC(C)N2C(=O)C1CC1 (configuration not stated),8.91µM*
Cc1ccc2[nH]c(CN3CC[C@H]4NCCC[C@]4(CO)C3)cc(=O)c2c1,-30.0%
COc1ccc(Cl)cc1-c1ccc2c(c1)C(=O)N1CCN(C(=O)C3CC3)C[C@@H]1C(=O)N2,12.6µM*
CNC(=O)[C@@H](c1ccc(OC)cc1)N1CCC[C@H]1C(=O)N1CCCC1,-13.3%[44.1 µM]
Cc1cccc(CN2CCC(N3CCCC(C(=O)NC4CC4)C3)CC2)c1 (configuration not stated),-22.6%
COc1ccc2nc(N(Cc3cccnc3)C(=O)CCc3ccccc3)sc2c1,1µM*
CC1CCC2(CC1)NC(=O)N(CC(=O)NCc1cccc(Br)c1)C2=O (configuration not stated),i
Cc1ccc(-c2nc3ccccn3c2Nc2ccc3c(c2)OCCO3)o1,-20.0%
Cc1cn(CC(=O)N2C[C@@H](C)[C@](O)(C(C)C)C2)c(=O)[nH]c1=O,-11.5%
Cc1ccc(-c2cc3c(=O)n(CCNC(=O)c4ccc5cc[nH]c5c4)ccn3n2)cc1C,i
O=C1NCc2ccccc2CC12CCCCN2Cc1cccc(O)c1 (configuration not stated),-20.2%
CCC(=O)N1CCCC(n2c(C)cnc2-c2cccnc2)C1 (configuration not stated),3.5%
Cc1nnc(-c2cc(-c3cccc(F)c3)ccn2)n1CCc1ccccc1,-11.2%[44.1 µM]
Cc1cc2nc3n(c(=O)c2n1CC(=O)Nc1cccc(C#N)c1)CCCCC3,-24.0%
Cc1ccncc1NC(=O)CC1=C2CCCCC2N(C)C1=O (configuration not stated),0.0%
SMILES,Pf Dd2 growth
C[C@]1(CO)[C@H]2Cc3sc(NC(=O)c4ccc(F)cc4)nc3[C@@H](CC(=O)N3CCOCC3)[C@]2(C)CC[C@H]1O,10µM*
COCc1nnc(NC(=O)Cn2nc3c(cc2=O)CCCCC3)s1,-17.3%
CCn1c(CN2CCCCC2)nc2cc(NC(=O)COc3ccc(C(C)(C)C)cc3)ccc21,8.91µM*
Cc1nn(-c2ccc(C(F)(F)F)cc2)c(C)c1[C@@H]1C=C[C@@H](NC(=O)CCC(=O)O)C1,i
COc1cccc([S+](=O)([O-])N2CCc3nc(C4CC4)nc(-c4ccc(Cl)cc4)c3C2)c1,-19.7%
CN(C)C[C@@H]1CN(c2ccncn2)C[C@H]1NC(=O)COc1ccc(Cl)cc1,7.94µM*
CCn1cc(-c2ccncc2)cc1C(=O)N1CCOCC1,-3.6%
COCCN1C(=O)c2ccccc2C(C(=O)Nc2nc3c(s2)CCC3)C12CCCC2 (configuration not stated),12.6µM*
CN1Cc2ncnc(NCCCO)c2CN(c2ccccc2)C1=O,27.9%[44.1 µM]
CN1C[C@H](O)C[C@H]1c1nnc2n1CCN(C(=O)c1ccsc1)CC2,25.1%
COc1cccc([C@@H]2CCN(Cc3[nH]c4ccccc4c3C)C[C@H]2O)c1,0.891µM*
Cc1ccc(C(=O)N2CCC3(CC2)CC(N(Cc2ccccc2)C2CC2)CCO3)cc1 (configuration not stated),i
O=C(CCc1ccccc1)N1CCc2c([nH]c3ccccc23)C1c1ccc(F)cc1 (configuration not stated),11.2µM*
Cc1c(CNC2CCCCC2)c(C(=O)O)c(C)n1Cc1ccc(Cl)cc1,-24.7%
O=C(NCc1ccco1)N1CCc2nc3cc(-c4ccccc4Cl)[nH]n3c(=O)c2C1,i[5.79 µM]
CCC(=O)N1CCC(n2c(C)cnc2-c2ccccc2)CC1,-6.9%
COc1ccc(NC(=O)c2sc3nc(C(F)(F)F)cc(C)c3c2N)cc1OC,-8.7%
CCCn1nc(C)c2c1NC(=O)CC2c1ccc(OCC(N)=O)c(OC)c1 (configuration not stated),-21.1%
Cc1cccc(-c2nc3c(c(SCc4ccccc4Cl)n2)Cc2c(CO)cnc(C)c2O3)c1,1.4%
Cc1ccc(-n2ncc(C(=O)NC3CCCC3)c2C2CCN(C(=O)OC(C)(C)C)CC2)c(C)c1,10µM*
COc1ccc(-c2nc(C3CC3)nc3c2CN([S+](=O)([O-])c2ccccc2)CC3)cc1,-29.0%
Cn1cc(CN2CCCC(C(=O)N3CCOCC3)C2)c(-c2ccc(C3CCCCC3)cc2)n1 (configuration not stated),-22.9%
Cc1ccc(C(=O)NC2CCN(C(=O)N3CC4CC(C3)[C@H]3CCCC(=O)N3C4)CC2)cn1 (some centres not stated),-23.8%
Cc1cc(C)nc(NS(=O)(=O)c2ccc(NC(=O)COc3ccc(Cl)cc3C)cc2)n1,i
CC(C)CCC(=O)N1CCC(OC2CCN(Cc3ccccc3)CC2)CC1,-27.2%
SMILES,Pf Dd2 growth
COc1ncccc1-c1cnc2[nH]cc(CC(=O)Nc3ccccc3)c2c1,i
CCn1cc(CN2CCC(Oc3ccc4ccccc4c3)(C(=O)O)CC2)c(C)n1,-14.8%
CC(C)N1C[C@H](O)C[C@H]1c1nnc2n1CCN(C(=O)CCC1CCCC1)C2,-14.4%
Cc1ccc(C(=O)Nc2cccc3cccnc23)cc1Cl,4.1%
O=C(Cn1cccc1-c1nc(-c2ccc3c(c2)OCO3)no1)Nc1ccc(Cl)cc1F,-15.5%
Cn1nnnc1C1CCCN(C(=O)NCc2ccccc2)C1 (configuration not stated),-8.3%
CCC1=C(C(=O)OC)C(c2ccccc2)N2C(CC(=O)N3CCOCC3)=CSC2=N1 (configuration not stated),i
CCN1c2cc(C(=O)Nc3ccc(C)c(Cl)c3)ccc2C(=O)N2CCCC21 (configuration not stated),-22.3%
O=C(CCC1N=C2c3ccccc3N=C(SCc3cccc(Cl)c3)N2C1=O)NCc1cccs1 (configuration not stated),82.2%
CCCCn1cc(S(=O)(=O)c2cccc(C)c2)c(=O)c2cc(F)c(N3CCOCC3)cc21,-27.9%
CNC(=O)c1cnn2c1CN(C(=O)c1cccnc1)CC2,16.8%[44.1 µM]
CCCCCn1c(=N)n(CC(O)COc2cccc(C)c2)c2ccccc21 (configuration not stated),1µM*
COCCO[C@H]1C(=O)N(C2CCN(C(=O)c3ccncc3)CC2)[C@H]1c1ccncc1,28.6%
O[C@@H]1C[C@@H](c2nc(Cc3ccc(F)cc3Cl)no2)N(Cc2ccc(OC(F)(F)F)cc2)C1,7.94µM*
